Compounds with a hit are over-represented: about 2.6% of the library has one in this group of screens.
APOBEC3G inh: inhibitors of human APOBEC3G DNA deaminase | Q9HC16 | recombinant A3G, ssDNA deamination FAM/TAMRA fluorescence | 0.28% of 330,000 active | inhibition, % at 20 µM;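 active means inhibition of at least 40% at 20 µM, with no more than 30% in the related APOBEC3A deaminase screen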;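 further: plate controls were DMSO wells with A3G for no effect and wells lacking A3G enzyme for full effect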
MLLE-PAM2 inh: inhibitors of microRNA-mediated deadenylation, human PABP1 MLLE binding. P11940. GST-MLLE / FITC-PAM2 fluorescence polarization. inhibition, % at 20 µM. 0.36% of 360,000 active; in the data active means inhibition above about 35%, passing the limit was not always enough;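 further: plate controls were DMSO wells with GST-MLLE for no effect and wells lacking GST-MLLE protein for full effect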
PABP polyA inh: PABP-poly(A) binding inhibition; P11940; PABP-poly(A) RNA binding, fluorescence polarization; calls only at 35 µM; 1% of 290,000 active;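 further: calls also rest on retests at 20 µM and on dose response follow-up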
APOBEC3A inh: inhibitors of human APOBEC3A DNA deaminase | P31941 | recombinant A3A, FAM/TAMRA ssDNA deamination fluorescence | inhibition, % at 20 µM | 0.41% of 330,000 active;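 active means at least 40% inhibition at 20 µM here, with at most 30% in a related deaminase screen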;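 further: plate controls were A3A with DMSO for no effect and wells lacking A3A enzyme for full effect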
Target sequence (P31941 whole entry, looked up): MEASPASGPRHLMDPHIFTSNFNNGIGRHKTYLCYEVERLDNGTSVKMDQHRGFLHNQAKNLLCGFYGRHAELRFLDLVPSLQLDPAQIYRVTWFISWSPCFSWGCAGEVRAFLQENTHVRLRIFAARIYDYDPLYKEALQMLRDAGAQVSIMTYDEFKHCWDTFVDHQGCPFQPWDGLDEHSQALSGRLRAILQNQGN
eIF4H FP inh: inhibitors of RNA binding by human eIF4H; Q15056; eIF4H fluorescence polarization binding assay; inhibition, % at 35 µM; 0.94% of 290,000 active;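 further: calls also rest on retests at 20 µM and on dose response follow-up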
PHOSPHO1 inh: blocks human PHOSPHO1 phosphatase activity. Q8TCT1. recombinant PHOSPHO1, absorbance phosphatase assay. AID 1565. inhibition, % at 13.3 µM. 1.1% of 290,000 active; in the data active means inhibition above about 60%
Target sequence (Q8TCT1 whole entry, looked up): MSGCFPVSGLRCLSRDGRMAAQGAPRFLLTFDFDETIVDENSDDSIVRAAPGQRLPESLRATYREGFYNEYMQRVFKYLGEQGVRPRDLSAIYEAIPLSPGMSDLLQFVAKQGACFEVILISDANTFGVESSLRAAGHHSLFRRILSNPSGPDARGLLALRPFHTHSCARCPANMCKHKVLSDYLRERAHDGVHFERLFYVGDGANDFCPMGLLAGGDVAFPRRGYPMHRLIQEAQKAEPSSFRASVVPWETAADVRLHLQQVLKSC
APOBEC3G confirm: confirmation of human APOBEC3G DNA deaminase inhibitors; shares compounds with APOBEC3G inh; recombinant A3G ssDNA deaminase, UDG/FAM-TAMRA fluorescence; inhibition, % at 20 µM; 72% of 890 active;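 active means inhibition reaching a set limit in any replicate at 20 µM, the limit being 80% of the first screen's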
UDG A3G counter: inhibits E. coli UDG, flagging false APOBEC3G inhibitors | shares compounds with APOBEC3G inh | UDG counterscreen, FAM/TAMRA oligo fluorescence | inhibition, % at 20 µM | 710 tested, under 10 active;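 active means compounds giving 40% or more inhibition at 20 µM in any one of the three replicates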;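 further: plate controls were DMSO wells with UDG and oligo for no effect and DMSO wells lacking both for full effect; inhibitors lower the FAM signal released by uracil excision and alkaline cleavage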
An asterisk follows results filed as active; i = inactive; ? = inconclusive; / = not tested or not shown; + = active, no number. Unless noted, how the calls were made is not given here.

SMILES | APOBEC3G inh | MLLE-PAM2 inh | PABP polyA inh | APOBEC3A inh | eIF4H FP inh | PHOSPHO1 inh | APOBEC3G confirm | UDG A3G counter
C=CCn1c(-c2csc3ccccc23)n[nH]c1=S | 43* | 5 | i | 7 | -9 | 102* | 31 | /
CCc1c(C)nc2cc(-c3ccc(OC)c(OC)c3)nn2c1NCC1CC1 | -2 | -1 | i | -3 | -10 | 1 | / | /
COc1ccc(CN2CCNC(=O)C2CC(=O)N(Cc2nccn2C)C(C)C)c(OC)c1 (centres undefined) | 43* | 9 | i | 24 | -9 | 22 | 16* | -4
CCCN(C(=O)c1ccco1)c1nnc(-c2cccc(C)c2)s1 | 65* | 4 | i | 1 | -4 | 27 | 0 | /
Cc1ccc(-c2n[nH]c(=S)n2/N=C/c2ccncc2)cc1 | 53* | -30 | i | -2 | 3 | -29 | 65* | 7
CCOc1ccc(Nc2nc3cc(S(=O)(=O)N(CC)CC)ccc3o2)cc1 | 50* | 27 | i | 2 | -3 | 19 | 62* | -1
CC(C(=O)NC(=O)NC1CCCCC1)N1CCN(C(c2ccccc2)c2ccccc2)CC1 (centres undefined) | -4 | -16 | i | 1 | -6 | -7 | / | /
COC(=O)c1ccc(/C=N/Nc2nc(-c3ccc(C)cc3)cs2)cc1 | 45* | -91 | i | 1 | -13 | 1 | -4 | /
CCCCCCCSc1nnc(-c2ccccc2N)c(=O)[nH]1 | -1 | -13 | i | -1 | -7 | -14 | / | /
Cn1c(-c2cc3c(C(F)(F)F)nn(C)c3s2)n[nH]c1=S | 53* | -24 | i | -2 | -2 | -5 | 77* | 1
COC(=O)c1ccc(-n2c(C)cc(C(=O)CSc3cccc[n+]3[O-])c2C)cc1 | -7 | 12 | i | -7 | -5 | 36 | / | /
C=CCC1(CC=C)CCCN1C(=O)c1cc(COc2cccc(OC)c2)on1 | -6 | 7 | i | -4 | -2 | 12 | / | /
Cc1ccc(C)c(N(CC(=O)NC(C)(C)C)C(=O)CNC(=O)c2cccs2)c1 | -2 | -14 | i | 0 | -9 | 37 | / | /
Cn1cccc1/C=N/n1c(-c2ccccc2)n[nH]c1=S | 43* | 5 | i | -3 | -4 | 45 | 81* | -3
COc1ccc(C(O)c2nc(/C=C/c3ccc(C(F)(F)F)cc3)cs2)cc1 (centres undefined) | / | 10 | / | / | / | / | / | /
O=c1c2c3c(sc2n2c(=S)[nH]nc2n1-c1ccccc1)CCC3 | 53* | -66 | i | -11 | -5 | -59 | 84* | -6
Cc1csc(NC(=O)c2ccc(Cl)nc2)n1 | -5 | 2 | i | -2 | -1 | 27 | / | /
COCCn1cnnc1SCC(=O)Nc1sc2c(c1C#N)CCC2 | 3 | -38 | / | 12 | / | / | / | /
CCOC(=O)N1CC=C2C(C#N)=C(N)C(C#N)(C#N)[C@H](c3cccs3)C2C1 (some centres undefined) | 1 | 17 | i | -2 | ? | 22 | / | /
Cc1ccc(/C=C/S(=O)(=O)NCC(=O)OCC(=O)Nc2ccc(C(N)=O)cc2)cc1 | -7 | -13 | / | 19 | / | / | / | /
CCCCN(CCCC)C(=O)c1sc2nc(N3CCOCC3)c3c(c2c1N)CCCC3 | 42* | 12 | i | -1 | -6 | -38 | -10 | -2
COc1cc(/C=N/n2c(-c3cc(C)[nH]n3)n[nH]c2=S)cc(OC)c1OC | 47* | -30 | i | -6 | -9 | -72 | 76* | -1
CCCCC(=O)Nc1ccc(C(=O)NCCN2CCOCC2)cc1 | -3 | 3 | i | -2 | -1 | -19 | / | /
S=c1[nH]nc(-c2ccccn2)n1/N=C/c1cccc2ccccc12 | 66* | -21 | i | -3 | -6 | 78* | 70* | -3
Cc1ccccc1NC(=S)c1ccc2ccccc2n1 | 42* | 18 | i | -3 | 5 | -36 | 40* | 1
SMILES | APOBEC3G inh | MLLE-PAM2 inh | PABP polyA inh | APOBEC3A inh | eIF4H FP inh | PHOSPHO1 inh | APOBEC3G confirm | UDG A3G counter
Cc1cc(NS(=O)(=O)c2ccc(NC(=S)NC(=O)c3cccnc3)cc2)no1 | -4 | 31 | i | -5 | -8 | 20 | / | /
COc1ccc(C(=O)CSc2ccc(-c3ccco3)nn2)cc1 | -4 | 18 | i | 5 | 86 | -1 | / | /
CCCCCn1c(=O)c2ccccc2n2c(=S)[nH]nc12 | 43* | -38 | i | -6 | -10 | -42 | 76* | -1
COc1cccc(C(=O)NCC(=O)N/N=C/c2c(C)[nH]c3ccccc23)c1 | 44* | 4 | i | 5 | 15 | -11 | 0 | /
Cc1nc(-c2ccccc2)sc1-c1n[nH]c(=S)n1C | 43* | -27 | i | -6 | -1 | 29 | 76* | -3
COc1ccc(CN2C3CCC2CC(NC(=O)c2cc(OC)c(OC)c(OC)c2)C3)cc1 (centres undefined) | -2 | 14 | i | -2 | 6 | 8 | / | /
N/C(=N\c1nc2ccccc2o1)NC(=O)c1ccccc1 | 61* | -6 | i | 0 | 2 | 15 | -2 | 1
Cc1ccc(CCNS(=O)(=O)c2cc3c(cc2C)NC(=O)CO3)cc1 | 5 | -1 | i | -3 | 6 | 15 | / | /
CCOc1cc(/C=C/C(=O)OCC(=O)NC2CCS(=O)(=O)C2)ccc1OCc1ccccc1 (centres undefined) | -7 | 14 | i | 1 | 0 | 44 | / | /
COc1ccc2nc(NC(=S)N(C)C)sc2c1 | 61* | -38 | i | 2 | 12 | 95* | 69* | -5
O=C1C(Cl)=C(NC(=O)c2ccccc2)C(=O)C(Cl)=C1NC(=O)c1ccccc1 | 86* | 57* | i | 2 | 0 | 36 | 91* | /
CC(C)C[C@@H](CNCC(=O)[C@H](Cc1ccccc1)NC(=O)c1[nH]cnc1C(=O)N[C@@H](C)CN)NC(=O)c1nc[nH]c1C(=O)N[C@@H](C)C(=O)O | / | -3 | / | / | / | / | / | /
C=CCC[C@H](Cc1ccc(F)cc1)C(=O)OC[C@H](Cc1c[nH]c2ccccc12)NC(=O)[C@@H](CC=C)CC(=O)NCCO | -6 | 1 | / | -1 | / | / | / | /
Cc1ccsc1/C=N/NC(=O)C(=O)NCC(C)C | 7 | 7 | i | 4 | -2 | 17 | / | /
COc1cccc(C(C)(O)c2nc(-c3ccc(OC)nc3)cs2)c1 (centres undefined) | / | 15 | / | / | / | / | / | /
Cc1ccc(NC(=O)Cn2sc3nc(C)cc(C)c3c2=O)c(Cl)c1 | 72* | 3 | i | -8 | 6 | -130 | 92* | -1
CCOC(=O)c1sc(N/N=C/c2ccccc2)nc1C | 53* | 20 | i | 2 | -6 | -10 | 64* | 2
CCn1c2ccccc2c2nnc(SCC(=O)N3CC(C)OC(C)C3)nc21 (centres undefined) | -2 | 23 | i | -4 | -3 | 4 | / | /
O=C1c2c(O)cccc2Cc2cccc(O)c21 | 67* | 46* | / | 11 | / | / | 78* | -5
COC(=O)c1ccccc1NC(=O)/C=C/c1cc(OC)c(OC)c(OC)c1 | 2 | 1 | i | 0 | 12 | 7 | / | /
Cc1ccccc1SCC(=O)NCC1(N2CCCCC2)CCCCC1 | / | -5 | / | / | / | / | / | /
CCn1c(=O)c2c3c(sc2n2c(=S)[nH]nc12)CCC3 | 59* | -60 | i | -9 | -10 | 102* | 88* | -2
COc1cc(-c2n[nH]c(=S)n2-c2ccc(C)cc2)cc(OC)c1OC | 43* | -9 | i | -5 | -8 | -34 | 68* | -4

Compound activity deposited in PubChem by Sanford-Burnham Center for Chemical Genomics.
